Measured values as given in PubChem BioAssay AID1159580 (chemical genetic matrix, 2015).
“And” between values parts separate entries of the source, which are not always exact repeats. Equal values may be shown once. In all, about 5,500 compounds went through this assay and about 2,000 (36%) were called active. Inconclusive results (about 18%) are left out. Cut-off read from the data, not from the text of the source: active = normalized growth mostly below about 0.91 (no sharp cut-off); inconclusive = no clear call, values can overlap the other calls; inactive = mostly above about 0.92. The list shows a part of the results.

Test: chemical genetic growth profiling, strain panel (AID 1159580);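 note: tested at 20 µM; growth read once vehicle control cultures reached saturation at 30 °C; 1 = growth at the plate median or of vehicle wells; lower values mean less growth of the strain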
Conditions: S. cerevisiae deletion strains, growth OD

Measured: normalized growth

OCCN1CCN(CCCN2c3ccccc3Sc3ccc(C(F)(F)F)cc32)CC1
active: locus YAL021C, strain ccr4, hits give low values 0.828 | locus YAL026C, strain drs2, hits give low values 0.0826 | locus YBR021W, strain FUR4, hits give low values 0.589 | locus YBR023C, strain chs3, hits give low values 0.899 | locus YDR069C, strain doa4, hits give low values 0.863 | locus YDR137W, strain rgp1, hits give low values 1.27 [resistant] | locus YDR195W, strain ref2 1.27 [resistant] | locus YDR388W, hits give low values 0.878 | locus YFR010W, strain ubp6, hits give low values 0.839 | locus YGR229C, strain SMI1, hits give low values 0.602 and 0.781 | locus YGR252W, strain gcn5, hits give low values 0.664 | locus YJL095W, strain BCK1, hits give low values 0.794
inactive: locus YAL013W, strain DEP1, hits give low values 0.947 and 0.96 | locus YAL030W, strain snc1, hits give low values 0.984 | locus YAL040C, strain CLN3, hits give low values 1.01 | locus YBL061C, strain skt5, hits give low values 0.951 | locus YBR009C, strain hhf1, hits give low values 0.935 | locus YBR171W, strain sec66, hits give low values 0.992 | locus YBR229C, strain ROT2, hits give low values 0.987 | locus YBR231C, strain swc5, hits give low values 0.964 | locus YBR279W, strain paf1, hits give low values 0.953 | locus YCL011C, strain gbp2, hits give low values 0.919 | locus YCL016C, strain dcc1, hits give low values 0.937 | locus YCL029C, strain bik1, hits give low values 0.978 | locus YCL061C, strain MRC1 (second series), hits give low values 0.957 | locus YCL069W, strain vba3, hits give low values 0.995 | locus YCR088W, strain abp1, hits give low values 0.987 | locus YDL005C, strain med2, hits give low values 1 | locus YDL035C, strain GPR1, hits give low values 0.928 | locus YDL040C, strain nat1, hits give low values 0.98 | locus YDL074C, strain BRE1, hits give low values 0.808 | locus YDL101C, strain DUN1, hits give low values 0.979 | locus YDL134C, strain PPH21, hits give low values 0.977 | locus YDL185W, strain tfp1, hits give low values 0.981 | locus YDL192W, strain arf1, hits give low values 0.963 | locus YDR001C, strain nth1, hits give low values 0.989 | locus YDR101C, strain arx1, hits give low values 0.933 | locus YDR150W, strain NUM1, hits give low values 0.997 | locus YDR159W, strain sac3, hits give low values 0.992 | locus YDR162C, strain NBP2, hits give low values 0.947 | locus YDR297W, strain sur2, hits give low values 0.981 | locus YDR318W, strain mcm21, hits give low values 0.947 | locus YDR334W, strain swr1, hits give low values 0.987 | locus YDR335W, strain msn5, hits give low values 0.972 | locus YDR363W, strain ESC2, hits give low values 0.978 | locus YDR392W, strain spt3, hits give low values 1.06 | locus YDR502C, strain sam2, hits give low values 0.939 | locus YEL003W, strain gim4, hits give low values 0.982 | locus YEL037C, strain rad23, hits give low values 0.994 | locus YEL061C, strain CIN8 (second series), hits give low values 0.973 | locus YEL061C, strain CIN8, hits give low values 0.996 | locus YER002W, strain NOP16, hits give low values 1 | locus YER015W, strain faa2, hits give low values 0.931 | locus YER016W, strain bim1, hits give low values 0.979 | locus YER110C, hits give low values 0.996 | locus YER111C, strain swi4, hits give low values 0.986 | locus YER155C, strain BEM2 (second series), hits give low values 1 | locus YER155C, strain BEM2, hits give low values 0.989 | locus YER167W, strain BCK2, hits give low values 0.974 | locus YGL078C, strain dbp3, hits give low values 0.986 | locus YGL086W, strain mad1, hits give low values 0.964 | locus YGL167C, strain pmr1, hits give low values 0.976 | locus YGL173C, strain kem1, hits give low values 0.964 | locus YGL227W, strain vid30, hits give low values 0.984 | locus YGL240W, strain doc1, hits give low values 0.997 | locus YGL248W, strain PDE1, hits give low values 0.989 | locus YGL253W, strain hxk2, hits give low values 0.917 | locus YGR078C, strain PAC10, hits give low values 0.907 and 0.971 | locus YGR135W, strain pre9, hits give low values 0.896 | locus YHR013C, strain ard1, hits give low values 1 | locus YHR027C, strain rpn1, hits give low values 0.937 | locus YHR030C, strain SLT2, hits give low values 0.933 | locus YHR079C, strain IRE1 (second series), hits give low values 0.973 | locus YHR094C, strain hxt1, hits give low values 0.992 | locus YHR129C, strain ARP1, hits give low values 0.983 | locus YHR142W, strain chs7, hits give low values 0.897 | locus YHR200W, strain rpn10, hits give low values 0.968 | locus YIL066C, strain RNR3, hits give low values 0.915 | locus YIL073C, strain SPO22, hits give low values 1.18 | locus YIL125W, strain kgd1, hits give low values 0.995 | locus YIR030C, strain dcg1, hits give low values 0.985 | locus YJL092W, strain hpr5, hits give low values 0.969 | locus YJL095W, strain BCK1 (second series), hits give low values 0.94 | locus YJL115W, strain asf1, hits give low values 0.95 | locus YJL129C, strain trk1, hits give low values 0.96 | locus YJL134W, strain LCB3, hits give low values 0.997 | locus YJL154C, strain vps35, hits give low values 0.982 | locus YJL164C, strain tpk1, hits give low values 0.917 | locus YJL166W, strain qcr8, hits give low values 0.956 | locus YJL168C, strain set2, hits give low values 0.991 | locus YJL187C, strain SWE1 (second series), hits give low values 0.905 | locus YJR043C, strain POL32, hits give low values 0.971
